About 83,000 compounds went through this panel and 20% of them were active in at least one assay; those are over-represented in the sample as a whole.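 Method: cells in 96-well plates; compound added at one concentration; 48 h incubation; percent growth measured; values under 10 scored active.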 Activity calls are given as the source filed them.
Columns and labels:
Experiment in all cases: NCI-60 one-dose screen, 48 h (100 = growth as untreated, 0 = no growth, -100 = all killed)
[1] = tested on: RPMI-8226 leukemia; details: 10 µM unless noted
[2] = tested on: OVCAR-8 ovarian; details: 10 µM unless noted
[3] = tested on: OVCAR-5 ovarian; details: 10 µM unless noted
[4] = tested on: OVCAR-4 ovarian; details: 10 µM unless noted
[5] = tested on: SK-OV-3 ovarian; details: 10 µM unless noted
[6] = tested on: IGROV1 ovarian; details: 10 µM unless noted
[7] = tested on: OVCAR-3 ovarian; details: 10 µM unless noted
[8] = tested on: HS 578T breast; details: 10 µM unless noted
[9] = tested on: NCI/ADR-RES ovarian; details: 10 µM unless noted
[10] = tested on: T-47D breast; details: 10 µM unless noted
[11] = tested on: MDA-MB-435 melanoma; details: 10 µM unless noted
[12] = tested on: SW-620 colon; details: 10 µM unless noted
[13] = tested on: MCF7 breast; details: 10 µM
[14] = tested on: HCT-116 colon; details: 10 µM unless noted
[15] = tested on: HCC-2998 colon; details: 10 µM unless noted
[16] = tested on: KM12 colon; details: 10 µM unless noted

Measured: growth

O=C(Nc1ccc(I)cc1F)c1cc(F)ccc1O
active: [1] -33.8% | [2] 6.16% | [5] -6.45% | [7] 6.68% | [8] -3.33% | [9] 4.19% | [10] -12.4% | [11] -5.16% | [12] 7.82% | [13] 0.117% | [14] -6.74% | [15] 8.95% | [16] -11.4%
inactive: [3] 23.6% | [4] 12.4% | [6] 12.7%

O=C(Nc1ccc(Br)cc1F)c1cc(I)ccc1O
inactive: [3] 24.2% | [4] 15.4% | [6] 16.6% | [12] 14.1% | [15] 27.4%
active: [1] -8.84% | [2] 9.66% | [5] -10.4% | [7] 4.89% | [8] 7.43% | [9] 4.84% | [10] -14% | [11] 4.78% | [13] 5.42% | [14] 5.43% | [16] 6.15%

O=C(Nc1ccc(Cl)cc1F)c1cc(F)ccc1O
active: [1] -23% | [2] 9.44% | [5] -4.5% | [7] 9.51% | [8] 1.1% | [9] 7.19% | [10] -8.15% | [11] 0.146% | [12] 9.96% | [13] 3.15% | [14] 3.99% | [16] 0.993%
inactive: [3] 27.8% | [4] 11.2% | [6] 17.5% | [15] 11.7%

O=c1oc2ccc(F)cc2c(=O)n1-c1ccc(I)cc1F
active: [1] -20.4% | [2] 8.61% | [5] -4.12% | [7] 8.05% | [8] -4.95% | [9] 2.32% | [10] -16.2% | [11] -1.4% | [13] 1.73% | [14] 7.36% | [16] -0.975%
inactive: [3] 22.2% | [4] 12.4% | [6] 17.2% | [12] 11%

O=C(Nc1ccc(Cl)cc1F)c1cc(I)ccc1O
inactive: [2] 10.1% | [3] 79.9% | [4] 23.1% | [6] 27.2% | [7] 10.4% | [9] 11.3% | [11] 18.5% | [12] 27.4% | [13] 47% | [14] 21.2% | [15] 81.6% | [16] 62%
active: [1] 3.96% | [5] -4.98% | [8] 3.41% | [10] -0.952%

O=c1oc2ccc(I)cc2c(=O)n1-c1ccc(I)cc1F
inactive: [3] 27.1% | [4] 16.7% | [6] 15.9% | [15] 21%
active: [1] -31.2% | [2] 9.03% | [5] 0.665% | [7] 7.88% | [8] -4.47% | [9] 9.94% | [10] -3.25% | [11] -4.7% | [12] 8.02% | [13] 2.88% | [14] 2.66% | [16] -10.7%

Nc1ccc(-c2nn3c(CCC(=O)c4nc5ncccc5[nH]4)nnc3s2)c(O)c1
inactive: [1] 101% | [2] 98.2% | [3] 95% | [4] 98% | [5] 91.4% | [6] 70.9% | [7] 100% | [8] 74% | [9] 93.8% | [10] 87.1% | [11] 97.2% | [12] 90.1% | [13] 84.7% | [14] 86.7% | [15] 69.4% | [16] 98.5%

O=C(Nc1ccc(F)cc1F)c1cc(I)ccc1O
inactive: [2] 11.8% | [3] 32.6% | [4] 20.1% | [6] 22% | [8] 10% | [12] 14.5% | [15] 24.4%
active: [1] -2.64% | [5] -13.8% | [7] 8.96% | [9] 8.58% | [10] -9.33% | [11] 5.35% | [13] 5.52% | [14] 6.45% | [16] 6.2%

CC(C)C[C@H](C(=O)N[C@@H](C)C(N)=O)N1CC=CCN(O)S1(=O)=O
inactive: [1] 106% [5 µM] | [2] 96.4% [5 µM] | [3] 99.3% [5 µM] | [4] 106% [5 µM] | [5] 108% [5 µM] | [6] 120% [5 µM] | [7] 110% [5 µM] | [8] 110% [5 µM] | [9] 105% [5 µM] | [10] 103% [5 µM] | [11] 119% [5 µM] | [12] 103% [5 µM] | [14] 109% [5 µM] | [15] 110% [5 µM] | [16] 109% [5 µM]

COC(=O)C1=Nc2ccc(F)cc2/C1=C/c1sc(=S)[nH]c1O
inactive: [2] 13.3% | [3] 43.6% | [4] 58.2% | [5] 28.5% | [6] 14.4% | [8] 23.1% | [10] 61.2% | [12] 22.6% | [13] 12.5% | [16] 10.3%
active: [1] -9.01% | [7] -1.67% | [9] 7.28% | [11] -20.9% | [14] 6.89%

— PubChem BioAssay (NCI)
